The list is not random: actives were taken first. Their share in the collection is about 13%.
HCV inh – blocks hepatitis C virus | Huh7.5.1 HCVcc-Cre infection, luciferase reporter, 44 h | Potency, µM (doses to about 41.8 µM), actives largely listed as inhibitors | 3.4% of 340,000 active | AID 651820
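Reporter virus HCVcc-Cre (~0.5 moi) infects cells exposed to compound; seeding density 1,000 cells/well with 4 h settling beforehand. Luminescence, 15 sec read, taken 44 h post-infection following a 15 min RT substrate incubation.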
CHX counter-1 – counter-screen for Shiga toxin inhibitors: cycloheximide protein synthesis inhibition; cell reporter, cycloheximide protein synthesis inhibition counterscreen; max response, %; 12% of 300,000 active; in the data active = max response mostly above about 13%, no sharp cut-off; inactive = mostly below about 14%; note: read at 38.3 µM for the half of the compounds with a filed dose
Shiga inhibitor – inhibitors of Shiga toxin in Vero cells; Vero cells, Shiga toxin protein synthesis inhibition reporter; inhibition, % at 38.7 µM; 9.2% of 290,000 active; in the data active = inhibition mostly above about 28%, no sharp cut-off; inactive = mostly below about 43%
LASV entry inh – Lassa virus entry inhibition; Lassa virus pseudotype entry inhibition, cell reporter; Potency, µM (top dose mostly 37.9 µM), usual class: inhibitors; 1.2% of 300,000 active; AID 540256; calls by dose curve; tested in HEK293 cells; note: nearly all actives have a fitted effect of over 50% in size
FMDV antiviral – blocks foot and mouth disease virus; FMDV antiviral cell-based qHTS; Potency, µM (titrated, usually from 57.9 µM), usual class: inhibitors; 1.2% of 410,000 active; AID 1159524; calls by dose curve; tested in HEK293T cells; note: read-out not given here; nearly all actives have a fitted effect of over 45% in size
MARV entry inh – inhibitors of Marburg virus binding or cell entry; Marburg virus pseudotyped entry inhibition, cell reporter; Potency, µM (titrated, usually from 37.8 µM), hits mostly inhibitors; 1.8% of 300,000 active; AID 540276; calls by dose curve; tested in HEK293 cells
CHX counter-2 – affects protein synthesis reporter in cycloheximide counter-screen. 3% of 510 active. shares compounds with Shiga inhibitor. Potency, µM (series often up to 38.3 µM), most hits filed as activators. Cycloheximide counterscreen, protein synthesis reporter, Shiga toxin assay; calls by dose curve
WI-38 cytotox – counter-screen for perinucleolar compartment inhibitors: WI-38 cytotoxicity; shares compounds with MARV entry inh; WI-38 normal lung fibroblasts, ATPLite luminescence ATP viability, 24 h; Potency, µM (doses to about 46.1 µM), most hits filed as inhibitors; 120 tested, under 10 active; AID 2729
PNC inh conf – confirmation of perinucleolar compartment assembly inhibitors. PC3M PTB-GFP, PNC prevalence imaging, 16 h. 50% of 120 active. Potency, µM (series often up to 46.1 µM), most hits filed as inhibitors. shares compounds with MARV entry inh. AID 2730
PC3M caspase – counter-screen for PNC inhibitors: PC3M caspase 3/7 activation; shares compounds with MARV entry inh; PC3M-GFP caspase 3/7 activation, luminescence, 24 h; activity change, positive = activation, % at 46.1 µM; 120 tested, under 10 active
HCV inh confirm – HCV inhibition, cherry-pick confirmation; shares compounds with HCV inh; HCVcc-Cre infectious virus cell assay, luciferase, inhibition; Potency, µM (highest dose often 41.8 µM), hits mostly inhibitors; 78% of 640 active; AID 720575; note: nearly all actives have a fitted effect of over 80% in size
HCV cytotox – toxic to HCV host cells, flagging false HCV inhibitors. shares compounds with HCV inh. HCV host cell line cytotoxicity counterscreen. Potency, µM (top dose mostly 41.8 µM), most hits filed as inhibitors. 22% of 640 active;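 note: 44 h compound exposure; nearly all actives have a fitted effect of over 55% in size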
Of the large screens only hits and unclear results are named; the others gave an inactive call (follow-up assays come after a bar, where shown); ! = a repeat was not active. Unless noted, calls come from the whole dose curve; as a rule, active = well fitted curve in the direction sought with a large enough effect; inconclusive = small, poorly fitted or top-dose-only effect, or another doubt; inactive = no such curve, though single readings can be large; an effect the other way counts as inactive or inconclusive.

O=C(Cn1nc(C(=O)O)c2ccccc2c1=O)Nc1nc(-c2ccccc2)cs1	Shiga inhibitor 40 (no result: LASV entry inh, MARV entry inh) | CHX counter-2 inconclusive
Cc1ccc(NC(=O)c2ccccc2)cc1C	none (no result: CHX counter-1, Shiga inhibitor, LASV entry inh, MARV entry inh)
O=C(NCCCl)NNC(=O)c1cc2ccccc2cc1O	none
CC(=O)/C(C#N)=C1\NC(=O)C(Cc2ccc(C)c(C)c2)S1 (configuration not stated)	Shiga inhibitor 34, LASV entry inh 1.3µM, MARV entry inh 0.41µM | CHX counter-2 inactive | WI-38 cytotox inactive | PNC inh conf 7.9µM | PC3M caspase inactive
COc1ccc(/C=C/C(=O)Nc2ccc(C(C)=O)cc2)cc1S(=O)(=O)N1CCOCC1	none (no result: HCV inh, CHX counter-1, Shiga inhibitor, LASV entry inh, MARV entry inh)
COc1ccccc1C(=O)CSc1nccn1C	Shiga inhibitor 22 | CHX counter-2 inactive
O=S(=O)(NCCc1ccccn1)c1ccc(F)c(F)c1	none
COC(=O)c1c(NC(=O)c2ccn(C)n2)sc2c1CCC2	HCV inh 2.8µM, Shiga inhibitor 40 (no result: LASV entry inh, MARV entry inh) | CHX counter-2 inconclusive | HCV inh confirm 0.89µM | HCV cytotox inactive
O=C(Nc1nnc(Cc2ccccc2)s1)c1cccnc1	Shiga inhibitor 59 | CHX counter-2 inactive
O=C(NCc1ccncc1)C(=O)NCC1OCCN1S(=O)(=O)c1ccc(F)cc1 (configuration not stated)	Shiga inhibitor 31 | CHX counter-2 inactive
Cc1cc(N/C=C\c2nnnn2-c2ccccc2)no1	Shiga inhibitor 30 | CHX counter-2 inconclusive
COc1cc(C(C)=O)ccc1OCCCOc1cccc2cccnc12	Shiga inhibitor 48 | CHX counter-2 inconclusive
CCN1CCN(Cc2nnc(-c3ccc(C)cc3)o2)CC1	Shiga inhibitor 43 (no result: LASV entry inh, MARV entry inh) | CHX counter-2 inactive
COc1cccc(C(=O)N2CCN(c3ccc(N4CCOCC4)nn3)CC2)c1	MARV entry inh inconclusive (no result: CHX counter-1, Shiga inhibitor)
COc1ccc(N(CC(=O)Nc2ccc(Cl)cc2)S(=O)(=O)c2c(C)n[nH]c2C)cc1	Shiga inhibitor 24 (no result: LASV entry inh, MARV entry inh) | CHX counter-2 inactive
CCSc1nnc(-c2ccc(S(=O)(=O)N3CCCC3)cc2)n1C	Shiga inhibitor 67 (no result: FMDV antiviral) | CHX counter-2 inactive
CC(=O)Nc1cccc(NC(=O)CSc2nc3ccccc3o2)c1	Shiga inhibitor 25 | CHX counter-2 inactive
CCOC(=O)Nc1cccnc1Sc1ccc(Cl)cc1	none (no result: CHX counter-1, Shiga inhibitor)
CC1=CC2=NC(=O)/C(=C/c3cccs3)C(=N)N2O1	none
CC1CCc2sc(C(=O)NN)cc2C1 (configuration not stated)	Shiga inhibitor 36 (no result: LASV entry inh, MARV entry inh) | CHX counter-2 inactive
CCOCC(=O)Nc1cc(C(F)(F)F)ccc1Oc1cccc(Br)c1	FMDV antiviral inconclusive, MARV entry inh inconclusive
CSc1nc2ccc(N3C(=O)C4CCCCC4C3=O)cc2s1 (configuration not stated)	Shiga inhibitor 38 (no result: HCV inh) | CHX counter-2 inconclusive
Cc1ccc(NC(=O)c2c(C(F)(F)F)nn(C)c2Cl)cc1C	Shiga inhibitor 29 | CHX counter-2 inactive
COC(=O)c1cc2oc3ccccc3c2n1Cc1ccc(Cl)cc1	MARV entry inh inconclusive (no result: HCV inh, CHX counter-1, Shiga inhibitor, LASV entry inh)
CC(=O)c1cccc(N2C(=O)C3C4CCC(C4=C(C)C)C3C2=O)c1 (configuration not stated)	Shiga inhibitor 25, MARV entry inh inconclusive | CHX counter-2 inactive
c1ccc2c(c1)ccc1ccccc12	none (no result: CHX counter-1, Shiga inhibitor, LASV entry inh, MARV entry inh)
COc1ccc(/C=N/Nc2nonc2N)cc1OC	none
CN1CCN(Cc2ccc(N)cc2)CC1	Shiga inhibitor 27 (no result: LASV entry inh, MARV entry inh) | CHX counter-2 inactive
COc1ccc(-c2nc3cnc(N4CCNCC4)nc3n(C)c2=O)cc1	none (no result: HCV inh, CHX counter-1, Shiga inhibitor, LASV entry inh, MARV entry inh)
CC(=O)Nc1cccc2ncccc12	Shiga inhibitor 41 | CHX counter-2 inactive
COc1ccc(NC(=O)/C(C#N)=C/c2cc(C)n(-c3ccc(F)cc3)c2C)cc1	none (no result: HCV inh, CHX counter-1, Shiga inhibitor)
O=C(COC(=O)/C=C/c1cccs1)Nc1nc(-c2ccccc2)cs1	Shiga inhibitor 46, MARV entry inh inconclusive | CHX counter-2 inactive
Cc1ccc(O)c([C@H](CCN(C(C)C)C(C)C)c2ccccc2)c1	Shiga inhibitor 48! (no result: LASV entry inh, MARV entry inh) | CHX counter-2 inactive
COc1ccc(NC2=CC(c3ccccc3)N(c3ccc(OC)cc3)C2=O)cc1 (configuration not stated)	HCV inh inconclusive, Shiga inhibitor 65 | CHX counter-2 inactive
CC(=O)OCc1cnc(C)c2oc(=O)c(C(=O)Nc3cc(F)ccc3C)cc12	none (no result: HCV inh, CHX counter-1, Shiga inhibitor)
CCOc1ccc(S(=O)(=O)Nc2ccc3c(c2)n(C)c(=O)n3C)cc1	HCV inh inconclusive, Shiga inhibitor 92 | CHX counter-2 inactive
CCN(CC)C(=O)C1=C(C)N(Cc2ccc(C(C)(C)C)cc2)C(=O)C(CC(=O)NCc2ccco2)C1 (configuration not stated)	none (no result: HCV inh, CHX counter-1, Shiga inhibitor, LASV entry inh, MARV entry inh)
COC(=O)C1CCN(C2=C(NS(=O)(=O)c3ccc(Cl)cc3)C(=O)c3ccccc3C2=O)CC1	none (no result: LASV entry inh, MARV entry inh)
CCn1nnnc1SCC(=O)N1CCCc2ccccc21	none
Cc1ccc(NC(=O)CSc2nnc(-c3cc(C)on3)o2)cc1	none (no result: LASV entry inh)
c1ccc(-n2ncc3c2ncn2nnnc32)cc1	none (no result: FMDV antiviral)
CC(C)CC1=C/C(=C/c2ccc(-c3ccccc3)o2)C(=O)O1	Shiga inhibitor 40, MARV entry inh inconclusive | CHX counter-2 inactive
Oc1ccc(C2C[C@H]3CC[C@@H]2C3)cc1O (some centres not stated)	Shiga inhibitor 34, MARV entry inh inconclusive | CHX counter-2 inactive

Screening results (PubChem)
